In PubChem BioAssay (NCI):
About 83,000 compounds went through this panel and 20% of them were active in at least one assay; those are over-represented in the sample as a whole.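 The test compound was applied at a single concentration to cells in 96-well plates for 48 hours, and percent growth was recorded.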 Activity calls are given as the source filed them. How the source made its calls: active means growth percent below 10; inactive means the rest. Where a SMILES comes first, the peptide text is derived from it. Bridges are numbered along the chain shown (N, C = ends). [ ]: non-standard residue; d: D form. The star is where a group is joined. ξ: configuration not given here. ξNMePhe(4-NMe2) = CNC(Cc1ccc(N(C)C)cc1)C(=O)O; Picolinoyl(3-OH) = O=C(c1ncccc1O)*; ξPip(4-oxo) = O=C1CCNC(C(=O)O)C1; Phg = N[CH](C(=O)O)c1ccccc1; Abu = CC[CH](N)C(=O)O

Experiments:
Test in all cases: NCI-60 one-dose screen, 48 h (100 = growth as untreated, 0 = no growth, -100 = all killed)
Settings in all cases: 10 µM
[1] = system: NCI-H23 lung
[2] = system: NCI-H226 lung
[3] = system: NCI-H322M lung
[4] = system: HOP-62 NSCLC
[5] = system: NCI-H460 lung
[6] = system: HOP-92 NSCLC
[7] = system: NCI-H522 lung
[8] = system: A549/ATCC NSCLC
[9] = system: 786-0 renal
[10] = system: COLO 205 colon

Measured: growth

CC(C)=NNc1ccc([N+](=O)[O-])cc1[N+](=O)[O-]
inactive: [1] 95.5% | [2] 98.3% | [3] 87.9% | [4] 87.9% | [5] 88.1% | [6] 80.2% | [7] 82.1% | [8] 83.2% | [9] 93.8% | [10] 84.9%

Oc1ccccc1-c1nnco1
inactive: [1] 94.9% | [2] 93.1% | [3] 89.9% | [4] 81.5% | [5] 104% | [6] 97% | [7] 91% | [8] 98.9% | [9] 90.6% | [10] 103%

CC(=O)OCC1OC(OC2=C(CC=C(C)C)C(=O)c3ccccc3C2=O)C(OC(C)=O)C(OC(C)=O)C1OC(C)=O (configuration not stated)
inactive: [1] 23.3% | [2] 57.1% | [3] 77.5% | [4] 94.5% | [5] 34.6% | [7] 22.3% | [8] 79.5% | [9] 88.9% | [10] 66%
active: [6] -3.11%

O=C(Nc1cc(-c2ccccc2)[nH]n1)c1ccc(Cl)cc1
inactive: [1] 87.8% | [2] 88.4% | [3] 79.4% | [4] 88.3% | [5] 56% | [6] 81.4% | [7] 72.5% | [8] 70.3% | [9] 79.5% | [10] 104%

CC(=O)Cc1cc(-c2cc(CC(C)=O)[nH]n2)n[nH]1
inactive: [1] 102% | [2] 99.3% | [3] 96.2% | [4] 95.1% | [5] 105% | [6] 104% | [7] 95.8% | [8] 102% | [9] 103% | [10] 110%

Nc1ccc(C(=O)c2ccc(N)c(Br)c2)cc1Br
active: [5] -0.543% | [7] -36.1% | [10] -30.6%
inactive: [1] 44.4% | [2] 65.3% | [3] 65.5% | [4] 29.5% | [6] 34.7% | [8] 17.9% | [9] 34%

FC(F)(F)c1ccc2c(c1)N(CCCN1CCN(C3CC3)CC1)c1ccccc1S2
inactive: [1] 27% | [2] 75.4% | [3] 112% | [4] 95.7% | [5] 24.4% | [6] 51.1% | [7] 28.7% | [8] 67.3% | [9] 63.9% | [10] 79.9%

COc1ccccc1NC(=O)C1=C(C)NC(C)=C(C(=O)Nc2ccccc2OC)C1c1cccc([N+](=O)[O-])c1
inactive: [1] 76.6% | [2] 74.7% | [3] 91.2% | [4] 68.5% | [5] 67.5% | [6] 56.8% | [7] 72.4% | [8] 67% | [9] 84.6% | [10] 89.3%

NC(=S)NN=C1CCCC1
inactive: [1] 83.2% | [2] 95.6% | [3] 91.7% | [4] 95% | [5] 104% | [6] 82.1% | [7] 99.8% | [8] 81.1% | [9] 106% | [10] 101%

CC(=O)c1ccc(C)c(N)c1
inactive: [1] 81.5% | [2] 95.8% | [3] 121% | [4] 99.6% | [5] 111% | [6] 92.9% | [7] 99.9% | [8] 92.8% | [9] 103% | [10] 110%

CCC1NC(=O)C(NC(=O)c2ncccc2O)C(C)OC(=O)C(c2ccccc2)NC(=O)C2CC(=O)CCN2C(=O)C(Cc2ccc(N(C)C)cc2)N(C)C(=O)C2CCCN2C1=O (configuration not stated) (tested in a mixture with another compound) ({Picolinoyl(3-OH)}-T[Abu]P[ξNMePhe(4-NMe2)][ξPip(4-oxo)][Phg]; ester 1-C; configuration not given here)
inactive: [1] 19.7% | [2] 56.7% | [3] 87.2% | [4] 87.7% | [5] 26.2% | [6] 53.8% | [7] 66% | [8] 28.1% | [9] 67.4% | [10] 27%

CCCCCCCCCCCCCC(=O)Oc1ccc[nH]c1=O
inactive: [1] 105% | [2] 92.7% | [3] 87% | [4] 94.1% | [5] 105% | [6] 84.9% | [7] 90.7% | [8] 89.4% | [9] 89.7% | [10] 112%

O=c1cc(-c2ccccc2)[nH]c2c1CCCC2
inactive: [1] 32.1% | [2] 54.3% | [3] 50.8% | [4] 28.8% | [6] 46.7% | [7] 13.6% | [8] 36.6% | [9] 36.4%
active: [5] 7.59% | [10] -10.1%

CC(C)OC(=O)c1cc(NC(=S)OC(C)C)ccc1Cl
inactive: [1] 79.7% | [2] 86.6% | [3] 85.8% | [4] 91.5% | [5] 108% | [6] 73.8% | [7] 77.4% | [8] 70.6% | [9] 82.2% | [10] 102%

COc1cccc(Sc2ccc([N+](=O)[O-])c3no[n+]([O-])c23)c1
active: [6] 3.91% | [7] -19.9% | [10] -42.2%
inactive: [1] 68.8% | [2] 85.3% | [3] 88.7% | [4] 103% | [5] 95.7% | [8] 84%

COC(=O)C(C)Oc1ccc(OC#N)cc1 (configuration not stated)
inactive: [1] 95% | [2] 97.3% | [3] 100% | [4] 98.2% | [5] 103% | [6] 95.3% | [7] 103% | [8] 99.4% | [9] 102% | [10] 107%

CC(C)=C(NC(=O)c1ccccc1)C(=O)O
inactive: [1] 107% | [2] 103% | [3] 104% | [4] 115% | [5] 111% | [6] 84.5% | [7] 92.3% | [8] 105% | [9] 112% | [10] 112%

COc1cc2c(cc1OC)[C@H](C(=O)O)[C@@H](c1ccc(OC(C)C)c(OC)c1)N(C)C2=O
inactive: [1] 96.8% | [2] 89.9% | [3] 83.5% | [4] 92.4% | [5] 105% | [6] 83.3% | [8] 106% | [9] 100% | [10] 118%

NC(=O)c1ccc(N=C(N)N=C(N)N)cc1
inactive: [1] 102% | [2] 84.1% | [3] 90.6% | [4] 87.2% | [5] 104% | [6] 83.2% | [7] 103% | [9] 96.4% | [10] 115%

CN(C)c1ccc(C(c2ccc(O)cc2)c2ccc(N(C)C)cc2)cc1
inactive: [1] 104% | [2] 92.9% | [3] 98.4% | [4] 99.7% | [5] 98.6% | [6] 90.9% | [7] 81.1% | [9] 105% | [10] 101%

CCOC(=O)C1=C(Nc2ccc(Br)cc2)C(=O)N(CC)C1
inactive: [1] 98.8% | [2] 86.3% | [3] 95.6% | [4] 85.9% | [5] 107% | [6] 48.3% | [8] 98.8% | [9] 91.4% | [10] 108%

O=C(NC1CCCCC1)OCc1c(COC(=O)NC2CCCCC2)c(-c2ccc(Cl)c(Cl)c2)n2c1CCC2
active: [2] 2.9% | [5] 3.73% | [6] -1.46% | [7] -23.9% | [9] 8.95%
inactive: [1] 22.7% | [3] 48.6% | [4] 27.4% | [10] 31.8%

O=S(=O)(O)c1ccc(Cl)c(Cl)c1
inactive: [1] 101% | [2] 111% | [3] 127% | [4] 102% | [5] 110% | [6] 94.3% | [8] 95.5% | [9] 98.5% | [10] 117%

O=C(NCCNC(=O)c1ccc(Cl)cc1Cl)c1ccc(Cl)cc1Cl
inactive: [1] 114% | [2] 101% | [3] 113% | [4] 87.6% | [5] 105% | [6] 71.8% | [8] 104% | [9] 107% | [10] 129%

O=C(O)c1ccccc1NCc1ccco1
inactive: [1] 90.9% | [2] 92.6% | [3] 102% | [4] 95.7% | [5] 102% | [6] 108% | [8] 102% | [9] 97.2% | [10] 126%

C/C(=N\NC(=O)c1ccccc1N)c1ccccc1O
inactive: [1] 38.7% | [2] 52.8% | [3] 26.4% | [4] 43.3% | [5] 23.5% | [6] 18.2% | [8] 28.2% | [9] 60.6%
active: [10] 9.89%

Brc1cnc2ccccc2c1
inactive: [1] 103% | [2] 105% | [3] 106% | [4] 100% | [5] 109% | [6] 95.1% | [8] 104% | [9] 109% | [10] 100%

CC(=O)c1cc2c(cc1F)C(C)(C)CCC2(C)C
inactive: [1] 90.6% | [2] 96.9% | [3] 96.8% | [4] 112% | [5] 107% | [6] 88% | [8] 89% | [9] 103% | [10] 102%

Oc1ccc(Cc2ccccc2)c2cccnc12
active: [1] 7.91% | [3] -2.54% | [5] 0.164% | [6] -0.901% | [9] -1.42%
inactive: [2] 75.7% | [4] 18.3% | [8] 16.2% | [10] 96.5%
